High-throughput results from PubChem BioAssay.
DENV2 CPE = DENV2-induced cell death inhibition | DENV2-infected cells, cytopathic effect rescue, plate reader | CPE inhibition, % at 9.99 µM | 1.7% of 350,000 active | AID 651640; in the data active = CPE inhibition above about 20%, passing the limit was not always enough; inconclusive = no clear call, values can overlap the other calls; tested in BHK-21 cells;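 also: 0% = median of neutral control wells and 100% = median of positive control wells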
FGF22 binding = binders of recombinant human FGF22 by thermal shift. SYPRO orange fluorescence; percent of sucrose octasulfate shift, DMSO zero. activity (Tm shift, normalised), % at 9.99 µM. 1.5% of 340,000 active. Q9HCT0;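 active = mean Tm shift, scaled 0 neutral to 100 positive control, at about 1.3% or above, every replicate too, limit read from the data; inconclusive = no clear call, values can overlap the other calls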
ERAP1 HTS inh = inhibitors of human ERAP1 aminopeptidase | recombinant ERAP1, Leu-AMC fluorescence, 60 min | inhibition, % at 10.7 µM | 0.15% of 340,000 active | AID 652197;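 active = mean replicate inhibition of at least 30%, or all replicates individually reaching that 30% level; inactive = mean below 30% and not every replicate reaching it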;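 also: 0% = neutral control wells and 100% = L-leucinethiol positive control wells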
RAD52 anneal inh = RAD52 (human) annealing inhibition. recombinant RAD52 DNA annealing, FRET fluorescence. inhibition, % at 18.7 µM. 0.46% of 360,000 active. AID 651710. P43351;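 active = every replicate showing at least 50% inhibition; inconclusive = mean inhibition at least 50% but not in every replicate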
AF4-AF9 inh = blocks AF4 peptide binding to human AF9; 0.47% of 350,000 active; AlphaScreen, biotin-AF4 peptide binding to FLAG-AF9; P42568; inhibition, % at 10 µM;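 active = every replicate reaching a set inhibition limit, whatever the replicate mean, cut at about 25% in these data; inconclusive = mean inhibition reaches that limit but some replicates miss it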;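 also: 0% = plate neutral control median and 100% = total signal loss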
Target sequence (P42568 whole entry, looked up): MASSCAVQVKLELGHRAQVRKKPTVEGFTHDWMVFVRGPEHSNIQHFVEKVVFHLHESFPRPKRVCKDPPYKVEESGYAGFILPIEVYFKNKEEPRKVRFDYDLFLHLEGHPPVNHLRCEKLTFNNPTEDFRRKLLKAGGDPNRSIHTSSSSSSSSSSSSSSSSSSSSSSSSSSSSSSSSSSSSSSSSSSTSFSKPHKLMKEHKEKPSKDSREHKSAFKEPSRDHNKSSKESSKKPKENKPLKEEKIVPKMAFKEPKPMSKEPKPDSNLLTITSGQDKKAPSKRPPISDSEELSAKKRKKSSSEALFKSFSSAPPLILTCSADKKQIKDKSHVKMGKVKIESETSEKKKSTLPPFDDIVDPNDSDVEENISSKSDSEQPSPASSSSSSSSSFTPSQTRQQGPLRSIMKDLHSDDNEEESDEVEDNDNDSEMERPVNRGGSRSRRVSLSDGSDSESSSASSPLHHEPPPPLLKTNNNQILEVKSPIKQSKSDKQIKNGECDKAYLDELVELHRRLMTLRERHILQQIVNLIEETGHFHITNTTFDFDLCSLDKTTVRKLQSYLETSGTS
Active calls of the source: *. Compounds with a hit are over-represented: about 4% of the library has one in this group of screens.

What do the screens show for `Cc1ccc(NC2C(=O)NC(=O)NC2=O)cc1`?
DENV2 CPE: 36*; FGF22 binding: 0; ERAP1 HTS inh: 6; RAD52 anneal inh: -8; AF4-AF9 inh: -2

What do the screens show for `CCS(=O)(=O)N1[C@@H](CO)[C@@H](c2ccccc2)C12CN(C(=O)C1CC1)C2`?
DENV2 CPE: 0; FGF22 binding: 0; ERAP1 HTS inh: -1; RAD52 anneal inh: -10; AF4-AF9 inh: -2

What do the screens show for `C[C@@H]1CN([C@H](C)CO)C(=O)Cc2cc(NC(=O)CCCCCC(=O)Nc3ccccc3N)ccc2O[C@@H]1CN(C)Cc1ccc(Cl)c(Cl)c1`?
DENV2 CPE: 84*; FGF22 binding: 0; ERAP1 HTS inh: -1; RAD52 anneal inh: -18; AF4-AF9 inh: 1

How did CC(C)N(C(=O)CSc1nnc(CSc2ncccn2)n1C)C(C)C do in these assays?
DENV2 CPE: 33*; FGF22 binding: 0; ERAP1 HTS inh: -1; RAD52 anneal inh: 1; AF4-AF9 inh: -1

What do the screens show for `Cc1ccc(S(=O)(=O)N(C)C[C@@H]2OCCCC[C@H](C)Oc3ccc(NC(=O)Nc4ccc(C(F)(F)F)cc4)cc3C(=O)N([C@@H](C)CO)C[C@H]2C)cc1`?
DENV2 CPE: 23*; FGF22 binding: 0; ERAP1 HTS inh: 2; RAD52 anneal inh: -19; AF4-AF9 inh: -1

What do the screens show for `C[C@H]1CN([C@@H](C)CO)S(=O)(=O)c2ccc(/C=C/c3ccccc3)cc2O[C@@H]1CN(C)C(=O)Nc1ccc(F)cc1`?
DENV2 CPE: 6; FGF22 binding: -1; ERAP1 HTS inh: 2; RAD52 anneal inh: 21; AF4-AF9 inh: 3

What do the screens show for `O=C(Nc1cc(Cl)cc(Cl)c1)C(NCC1CCCO1)c1ccccc1` (stereo not given)?
DENV2 CPE: -4; FGF22 binding: 0; ERAP1 HTS inh: -2; RAD52 anneal inh: -28; AF4-AF9 inh: -2

Results for CN(C)C(=O)c1ccc(-c2ccc3c(c2)[C@H]2[C@H](CCN2C(=O)c2ccccn2)[C@H](CO)N3)cc1 ?
DENV2 CPE: 26*; FGF22 binding: 0

Results for COc1ccc(CN(C)C[C@H]2OCCCC[C@H](C)Oc3ccc(NC(=O)Nc4cccc5ccccc45)cc3C(=O)N([C@H](C)CO)C[C@H]2C)cc1 ?
DENV2 CPE: -9; FGF22 binding: -1; ERAP1 HTS inh: 0; RAD52 anneal inh: 3; AF4-AF9 inh: 0

What do the screens show for `COc1cc(C2CC(=O)Oc3c(C(CCN4CCN(c5ccccc5)CC4)c4ccc(N(C)C)cc4)c(OC)cc(OC)c32)cc(OC)c1OC` (stereo not given)?
DENV2 CPE: -6; FGF22 binding: 0; RAD52 anneal inh: -5; AF4-AF9 inh: 16

Results for C[C@H](CO)N1C[C@H](C)[C@H](CN(C)C(=O)C2CCCCC2)Oc2cc(-c3cccnc3)ccc2S1(=O)=O ?
DENV2 CPE: -6; FGF22 binding: 0; ERAP1 HTS inh: 12; RAD52 anneal inh: 0; AF4-AF9 inh: 8

What do the screens show for `COc1ccccc1C1C(C#N)=C(N)Oc2c1oc(CO)cc2=O` (stereo not given)?
DENV2 CPE: -2; FGF22 binding: 0; ERAP1 HTS inh: 0; RAD52 anneal inh: 1; AF4-AF9 inh: 1

How did C[C@H](CO)N1C[C@H](C)[C@H](CN(C)C)Oc2ccc(NC(=O)Nc3cccc4ccccc34)cc2CC1=O do in these assays?
DENV2 CPE: 35*; FGF22 binding: 0; ERAP1 HTS inh: -1; RAD52 anneal inh: 1; AF4-AF9 inh: 1

Results for C[C@@H]1CN([C@@H](C)CO)C(=O)c2cc(NC(=O)CCC(F)(F)F)ccc2O[C@@H]1CN(C)Cc1ccc2c(c1)OCO2 ?
DENV2 CPE: 29*; FGF22 binding: 0; ERAP1 HTS inh: 1; RAD52 anneal inh: -4; AF4-AF9 inh: 0

Results for Cc1ccc(S(=O)(=O)Nc2cccc3c2O[C@H](CN(C)Cc2ccc(C(=O)Nc4ccccc4N)cc2)[C@H](C)CN([C@H](C)CO)C3=O)cc1 ?
DENV2 CPE: 21*; FGF22 binding: 0; ERAP1 HTS inh: -4; RAD52 anneal inh: -2; AF4-AF9 inh: 0

What do the screens show for `COCCNc1nc(NCc2ccc(C(C)C)cc2)c2sccc2n1`?
DENV2 CPE: -4; FGF22 binding: 23*; ERAP1 HTS inh: -1; RAD52 anneal inh: -4; AF4-AF9 inh: 2

What do the screens show for `COc1ccc2c3c([nH]c2c1)[C@H](CO)N(C(C)=O)CC31CN(C(=O)Nc2c(C)noc2C)C1`?
DENV2 CPE: -13; FGF22 binding: 0; AF4-AF9 inh: -6

How did COc1cc(-c2cnc3c(NC=O)cc(-c4ccc(C)cc4)cn23)cc(OC)c1OC do in these assays?
DENV2 CPE: 95*; FGF22 binding: 0; ERAP1 HTS inh: -4; RAD52 anneal inh: -13; AF4-AF9 inh: 1

How did CN1C(=O)c2cc(NS(=O)(=O)c3ccccc3Cl)ccc2OC[C@@H]2O[C@H](CC(=O)O)CC[C@H]21 do in these assays?
DENV2 CPE: 0; FGF22 binding: 0; ERAP1 HTS inh: -1; RAD52 anneal inh: -3; AF4-AF9 inh: -1

Results for CC=Cc1ccc2n(c1=O)C[C@@H]1[C@@H](CO)[C@H](C(=O)NCc3ccc4c(c3)OCO4)[C@H]2N1C(=O)C1CC1 (mixture of isomers) ?
DENV2 CPE: 14; FGF22 binding: 0; ERAP1 HTS inh: 3; RAD52 anneal inh: 55*; AF4-AF9 inh: 2

Results for CC1=C(C(=O)N2CCOCC2)C(c2ccc(OC(F)F)cc2)NC(=S)N1c1ccccc1 (stereo not given) ?
DENV2 CPE: 3; FGF22 binding: 43*; ERAP1 HTS inh: 1; RAD52 anneal inh: -10; AF4-AF9 inh: -2

How did Oc1ccccc1-c1nc2ccccc2nc1-c1ccccc1 do in these assays?
DENV2 CPE: 6; FGF22 binding: 0; ERAP1 HTS inh: -4; RAD52 anneal inh: 0; AF4-AF9 inh: 14

What do the screens show for `CCC1(CC)Cc2ccccc2C(=O)N1`?
DENV2 CPE: 5; FGF22 binding: 0; ERAP1 HTS inh: 1; RAD52 anneal inh: -15; AF4-AF9 inh: -1

How did C[C@H](CO)N1C[C@H](C)[C@H](CN(C)C(=O)Nc2ccc(C(F)(F)F)cc2)Oc2c(NC(=O)CCCCCC(=O)Nc3ccccc3N)cccc2C1=O do in these assays?
DENV2 CPE: 35*; FGF22 binding: 0; ERAP1 HTS inh: -1; RAD52 anneal inh: 7; AF4-AF9 inh: -2

How did N=c1c(C(=O)NCCc2ccccc2)cc2c(=O)n3ccccc3nc2n1CCCN1CCOCC1 do in these assays?
DENV2 CPE: -8; FGF22 binding: 0; ERAP1 HTS inh: -63; RAD52 anneal inh: 45; AF4-AF9 inh: 4

What do the screens show for `CCc1ccc(-c2cn3c(n2)SCC3)cc1`?
DENV2 CPE: 12; FGF22 binding: 43*; ERAP1 HTS inh: 4; RAD52 anneal inh: -5; AF4-AF9 inh: -1

Results for COc1ccc2c3c([nH]c2c1)[C@H](CO)N(C(=O)NC(C)C)CC31CN(Cc2ccccc2)C1 ?
DENV2 CPE: -6; FGF22 binding: 0; ERAP1 HTS inh: -7; RAD52 anneal inh: 11; AF4-AF9 inh: 26*
